Assay results taken from PubChem BioAssay (NCATS).
Records with an inconclusive call do not appear. Activity calls are given as the source filed them. The call rests on the fitted dose curve; in most records, active means well fitted curve in the direction sought with a large enough effect; inconclusive means small, poorly fitted or top-dose-only effect, or another doubt; inactive means no such curve, though single readings can be large; an effect the other way counts as inactive or inconclusive.

How the values were obtained:
[1] = qHTS of pediatric cancer cell lines to identify multiple opportunities for drug repurposing: Primary screen for NB1643 cells (AID 1347099); further: nearly all actives have a fitted effect of over 50% in size
In short: (§1)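 Cells seeded at 500-1,000 cells/well in growth media, rested 5 hours at 37 degrees C, 5% CO2, then dosed; MIPE compounds at 11-point (from 0.78 nM) and NPC at 8-point (from 0.59 nM) final concentrations. Viability by CellTiter-Glo luminescence after 48 hours.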

[2] = qHTS of pediatric cancer cell lines to identify multiple opportunities for drug repurposing: Primary screen for LAN-5 cells (AID 1347100)
In short: (§2)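 Viability after 48 h compound treatment at 37C, 500-1,000 cells/well, read as ATP luminescence with CellTiter-Glo. Primary screens used 11-point (MIPE, 0.78 nM-46 µM) or 8-point (NPC, 0.59 nM-46 µM) final concentrations; follow-up screens used 11-point dilutions.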

[3] = qHTS of pediatric cancer cell lines to identify multiple opportunities for drug repurposing: Primary screen for BT-12 cells (AID 1347101); further: nearly all actives have a fitted effect of over 25% in size
In short: (§3)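 Cells (500-1,000/well) rested 5 h, then received compounds for 48 h; metabolically active cells were measured by CellTiter-Glo luminescence. Final concentrations spanned up to 46 µM (MIPE, 11-point) or 0.59 nM-46 µM (NPC, 8-point) in primary screens, 11-point in follow-ups.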

[4] = qHTS of pediatric cancer cell lines to identify multiple opportunities for drug repurposing: Primary screen for Rh18 cells (AID 1347102); further: nearly all actives have a fitted effect of over 65% in size
In short: as §2

[5] = qHTS of pediatric cancer cell lines to identify multiple opportunities for drug repurposing: Primary screen for MG 63 (6-TG R) cells (AID 1347105); further: nearly all actives have a fitted effect of over 50% in size
In short: as §1

[6] = qHTS of pediatric cancer cell lines to identify multiple opportunities for drug repurposing: Primary screen for control Hh wild type fibroblast cells (AID 1347106);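 further: series mostly up to about 46 µM; a drop in luminescence marks cytotoxicity and a rise apparent proliferation; nearly all actives have a fitted effect of over 55% in size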
In short: as §2

[7] = qHTS of pediatric cancer cell lines to identify multiple opportunities for drug repurposing: Primary screen for Rh41 cells (AID 1347108);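 further: series mostly up to about 46 µM; luminescence drop marks cytotoxic hits; nearly all actives have a fitted effect of over 70% in size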
In short: as §1

[8] = qHTS of pediatric cancer cell lines to identify multiple opportunities for drug repurposing: Primary screen for RD cells (AID 1347104); further: nearly all actives have a fitted effect of over 55% in size
In short: as §1

[9] = qHTS of pediatric cancer cell lines to identify multiple opportunities for drug repurposing: Primary screen for Rh30 cells (AID 1347107); further: series mostly up to about 46 µM; nearly all actives have a fitted effect of over 75% in size
In short: as §2

[10] = qHTS of pediatric cancer cell lines to identify multiple opportunities for drug repurposing: Primary screen for OHS-50 cells (AID 1347103); further: nearly all actives have a fitted effect of over 40% in size
In short: as §3

Measured: Potency

CCc1cc(Cl)c(OC)c(C(=O)NC[C@@H]2CCCN2CC)c1O
not listed: [8] | [9] | [10]
inactive: all other assays above

N#C/C(=C1\SCC(c2ccccc2Cl)S1)n1ccnc1 (stereo not drawn)
not listed: [6] | [10]
inactive: all other assays above

Cc1ccc(O)c([C@H](CCN(C(C)C)C(C)C)c2ccccc2)c1
not listed: [8] | [10]
inactive: all other assays above

C#C[C@]1(O)CC[C@H]2[C@@H]3CCC4=CC(=O)CC[C@@H]4[C@H]3CC[C@@]21CC
not listed: [4] | [6]
inactive: all other assays above

O=[N+]([O-])c1cccc(S(=O)(=O)NCCNS(=O)(=O)c2cccc([N+](=O)[O-])c2)c1
not listed: [6] | [10]
inactive: all other assays above

CCOc1cc(OCC)c(C(=O)CCC(=O)O)cc1OCC
not listed: [4] | [9]
inactive: all other assays above

O=C1OC2(c3ccccc31)c1cc(Br)c(O)c(Br)c1Oc1c2cc(Br)c(O)c1Br
not listed: [4] | [6]
inactive: all other assays above

Cc1ncc(CO)c(C=O)c1O
not listed: [4] | [8]
inactive: all other assays above

O=C(O)C1(C(=O)O)CCC1.[NH2-].[NH2-].[Pt+2]
not listed: [4]
inactive: all other assays above

CCCCCCCCOc1ccc(C(=O)c2ccccc2)c(O)c1
not listed: [4]
inactive: all other assays above

CN(Cc1ccc(C(C)(C)C)cc1)Cc1cccc2ccccc12
not listed: [5] | [9] | [10]
inactive: all other assays above

CCCCCCCCCCC[C@@H](C[C@@H]1OC(=O)[C@H]1CCCCCC)OC(=O)[C@H](CC(C)C)NC=O
not listed: [5] | [8] | [10]
inactive: all other assays above

C[C@H]1[C@H]2CC[C@H]3[C@@H]4CC=C5C[C@@H](N(C)C)CC[C@]5(C)[C@H]4CC[C@]23CN1C
not listed: [8] | [10]
inactive: all other assays above
